Several values for one entry are separate records, joined by “and”; a condition that tells them apart may be missing. Identical values can stand only once. In all, about 5,500 compounds went through this assay and about 2,000 (36%) were called active. Inconclusive results (about 18%) are left out. No stated cut-off is given here; in the data, active means normalized growth mostly below about 0.91 (no sharp cut-off); inconclusive means no clear call, values can overlap the other calls; inactive means mostly above about 0.92. The list shows a part of the results. Where a SMILES comes first, the peptide text is derived from it. Bridges are numbered along the chain shown (N, C = ends). [ ]: non-standard residue; d: D form. The star is where a group is joined. ξ: configuration not given here. ξDab(CH2SO3H) = NC(CCNCS(=O)(=O)O)C(=O)O; Heptanoyl(6-Me) = CC(C)CCCCC(=O)*; Dab = NCC[CH](N)C(=O)O
Test: chemical genetic growth profiling, strain panel (AID 1159580);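 further: tested at 20 µM; growth read once vehicle control cultures reached saturation at 30 °C; 1 = growth at the plate median or of vehicle wells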
Details: S. cerevisiae deletion strains, growth OD

Measured: normalized growth

CCC(C)C1NC(=O)C(CCNCS(=O)(=O)O)NC(=O)C(NC(=O)C(CCNCS(=O)(=O)O)NC(=O)C(NC(=O)C(CCNCS(=O)(=O)O)NC(=O)CCCCC(C)C)C(C)O)CCNC(=O)C(C(C)O)NC(=O)C(CCNCS(=O)(=O)O)NC(=O)C(CCNCS(=O)(=O)O)NC(=O)C(C(C)CC)NC1=O (stereo unspecified) ({Heptanoyl(6-Me)}-[ξDab(CH2SO3H)]T[ξDab(CH2SO3H)][Dab][ξDab(CH2SO3H)]II[ξDab(CH2SO3H)][ξDab(CH2SO3H)]T; lactam 4-C; configuration not given here)
inactive: locus YAL013W, strain DEP1, stronger effect = lower value 1 | locus YAL021C, strain ccr4, stronger effect = lower value 0.93 | locus YAL026C, strain drs2, stronger effect = lower value 0.989 | locus YAL030W, strain snc1, stronger effect = lower value 0.99 | locus YBL061C, strain skt5, stronger effect = lower value 0.981 | locus YBR009C, strain hhf1, stronger effect = lower value 0.971 | locus YBR021W, strain FUR4, stronger effect = lower value 1.02 | locus YBR023C, strain chs3, stronger effect = lower value 0.985 | locus YBR171W, strain sec66, stronger effect = lower value 0.995 | locus YBR229C, strain ROT2, stronger effect = lower value 0.987 | locus YBR231C, strain swc5, stronger effect = lower value 1 | locus YBR279W, strain paf1, stronger effect = lower value 1 | locus YCL011C, strain gbp2, stronger effect = lower value 0.996 | locus YCL016C, strain dcc1, stronger effect = lower value 0.994 | locus YCL029C, strain bik1, stronger effect = lower value 0.955 | locus YCL061C, strain MRC1, stronger effect = lower value 0.996 | locus YCL069W, strain vba3, stronger effect = lower value 0.978 | locus YCR088W, strain abp1, stronger effect = lower value 0.976 | locus YDL005C, strain med2, stronger effect = lower value 1.01 | locus YDL035C, strain GPR1, stronger effect = lower value 0.989 | locus YDL040C, strain nat1, stronger effect = lower value 0.972 | locus YDL074C, strain BRE1, stronger effect = lower value 1 | locus YDL101C, strain DUN1, stronger effect = lower value 0.992 | locus YDL134C, strain PPH21, stronger effect = lower value 0.993 | locus YDL185W, strain tfp1, stronger effect = lower value 0.935 | locus YDL192W, strain arf1, stronger effect = lower value 0.965 | locus YDR001C, strain nth1, stronger effect = lower value 0.992 | locus YDR069C, strain doa4, stronger effect = lower value 0.961 | locus YDR101C, strain arx1, stronger effect = lower value 0.983 | locus YDR137W, strain rgp1, stronger effect = lower value 1.03 | locus YDR150W, strain NUM1, stronger effect = lower value 0.97 | locus YDR159W, strain sac3, stronger effect = lower value 0.95 | locus YDR162C, strain NBP2, stronger effect = lower value 0.98 | locus YDR195W, strain ref2 0.946 | locus YDR297W, strain sur2, stronger effect = lower value 0.998 | locus YDR318W, strain mcm21, stronger effect = lower value 0.956 | locus YDR334W, strain swr1, stronger effect = lower value 0.959 | locus YDR335W, strain msn5, stronger effect = lower value 0.984 | locus YDR388W, stronger effect = lower value 0.972 | locus YDR392W, strain spt3, stronger effect = lower value 1.02 | locus YDR502C, strain sam2, stronger effect = lower value 0.976 | locus YEL003W, strain gim4, stronger effect = lower value 0.996 | locus YEL037C, strain rad23, stronger effect = lower value 0.969 | locus YEL061C, strain CIN8 (second series), stronger effect = lower value 0.978 | locus YEL061C, strain CIN8, stronger effect = lower value 0.982 | locus YER015W, strain faa2, stronger effect = lower value 0.996 | locus YER016W, strain bim1, stronger effect = lower value 0.997 | locus YER110C, stronger effect = lower value 0.98 | locus YER111C, strain swi4, stronger effect = lower value 1 | locus YER155C, strain BEM2 (second series), stronger effect = lower value 1.01 | locus YER155C, strain BEM2, stronger effect = lower value 0.984 | locus YER167W, strain BCK2, stronger effect = lower value 0.964 | locus YFR010W, strain ubp6, stronger effect = lower value 0.979 | locus YGL078C, strain dbp3, stronger effect = lower value 0.968 | locus YGL086W, strain mad1, stronger effect = lower value 0.972 | locus YGL167C, strain pmr1, stronger effect = lower value 0.967 | locus YGL173C, strain kem1, stronger effect = lower value 0.984 | locus YGL227W, strain vid30, stronger effect = lower value 0.988 | locus YGL240W, strain doc1, stronger effect = lower value 1 | locus YGL248W, strain PDE1, stronger effect = lower value 0.988 | locus YGL253W, strain hxk2, stronger effect = lower value 0.993 | locus YGR078C, strain PAC10, stronger effect = lower value 0.999 | locus YGR135W, strain pre9, stronger effect = lower value 0.988 | locus YGR229C, strain SMI1, stronger effect = lower value 1.01 | locus YGR252W, strain gcn5, stronger effect = lower value 1.1 | locus YHR013C, strain ard1, stronger effect = lower value 0.978 | locus YHR027C, strain rpn1, stronger effect = lower value 1 | locus YHR030C, strain SLT2, stronger effect = lower value 0.98 and 1.01 | locus YHR079C, strain IRE1 (second series), stronger effect = lower value 0.966 | locus YHR079C, strain IRE1, stronger effect = lower value 0.971 | locus YHR094C, strain hxt1, stronger effect = lower value 0.952 | locus YHR129C, strain ARP1, stronger effect = lower value 0.98 | locus YHR142W, strain chs7, stronger effect = lower value 0.982 | locus YHR200W, strain rpn10, stronger effect = lower value 0.951 | locus YIL066C, strain RNR3, stronger effect = lower value 0.977 | locus YIL073C, strain SPO22, stronger effect = lower value 0.975 | locus YIL125W, strain kgd1, stronger effect = lower value 0.969 | locus YIR030C, strain dcg1, stronger effect = lower value 0.967 | locus YJL092W, strain hpr5, stronger effect = lower value 0.987 | locus YJL095W, strain BCK1 (second series), stronger effect = lower value 0.987 | locus YJL095W, strain BCK1, stronger effect = lower value 0.974 and 0.981 | locus YJL115W, strain asf1, stronger effect = lower value 0.975 | locus YJL129C, strain trk1, stronger effect = lower value 1.08 | locus YJL134W, strain LCB3, stronger effect = lower value 0.976 | locus YJL154C, strain vps35, stronger effect = lower value 0.98 | locus YJL164C, strain tpk1, stronger effect = lower value 0.994 | locus YJL166W, strain qcr8, stronger effect = lower value 0.986 | locus YJL168C, strain set2, stronger effect = lower value 0.966 | locus YJL187C, strain SWE1 (second series), stronger effect = lower value 0.978 | locus YJR043C, strain POL32, stronger effect = lower value 1 | locus YJR066W, strain TOR1, stronger effect = lower value 0.97
